# Laboratory results published in the supplement of paper PMC4466140.
# Tests used:
# Experiment in all cases: SPOT peptide array binding signal intensity (averaged, normalized) (arbitrary units (background-subtracted, floor 0; scale differs between SH3 domains)); higher = stronger binding of the SH3 domain to the peptide
# CaNbp2 = molecular target: CaNbp2
# Method in brief: (§1)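 E. coli BL21(DE3) was used to express GST-fused SH3 domains from four yeast species, which were then purified on glutathione Sepharose. These were incubated at 10 μg/ml in TBS-based blocking buffer overnight at 4°C on cellulose membranes carrying synthetic 15-mer peptides, in which cysteines were replaced by serines. Binding signal is the replicate average of normalized, background-subtracted spot intensity, in arbitrary units that differ between domains.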
# CaRvs167 = molecular target: CaRvs167
# Method in brief: as §1
# CaRvs167-3 = molecular target: CaRvs167-3
# Method in brief: as §1
# CaSho1 = molecular target: CaSho1
# Method in brief: as §1
# CaSla1-D1-D2 = molecular target: CaSla1-D1-D2
# Method in brief: as §1
# CaSla1-D3 = molecular target: CaSla1-D3
# Method in brief: as §1
# ScAbp1 = molecular target: ScAbp1
# Method in brief: as §1
# ScBbc1 = molecular target: ScBbc1
# Method in brief: as §1
# ScBem1-D1 = molecular target: ScBem1-D1
# Method in brief: as §1
# ScBzz1-D1 = molecular target: ScBzz1-D1
# Method in brief: as §1
# ScBzz1-D2 = molecular target: ScBzz1-D2
# Method in brief: as §1
# ScCyk3 = molecular target: ScCyk3
# Method in brief: as §1
# ScFus1 = molecular target: ScFus1
# Method in brief: as §1
# ScHof1 = molecular target: ScHof1
# Method in brief: as §1
# ScHse1 = molecular target: ScHse1
# Method in brief: as §1
# ScLsb1 = molecular target: ScLsb1
# Method in brief: as §1
# ScLsb2 = molecular target: ScLsb2
# Method in brief: as §1
# ScLsb3 = molecular target: ScLsb3
# Method in brief: as §1
# ScLsb4 = molecular target: ScLsb4
# Method in brief: as §1
# ScMyo3 = molecular target: ScMyo3
# Method in brief: as §1
# ScMyo5 = molecular target: ScMyo5
# Method in brief: as §1
# ScNbp2 = molecular target: ScNbp2
# Method in brief: as §1
# ScPex13 = molecular target: ScPex13
# Method in brief: as §1
# ScRvs167 = molecular target: ScRvs167
# Method in brief: as §1
# ScSho1 = molecular target: ScSho1
# Method in brief: as §1
# ScSla1-D1-D2 = molecular target: ScSla1-D1-D2
# Method in brief: as §1
# ScSla1-D3 = molecular target: ScSla1-D3
# Method in brief: as §1
# SpAbp1-D1 = molecular target: SpAbp1-D1
# Method in brief: as §1
# SpBbc1 = molecular target: SpBbc1
# Method in brief: as §1
# SpBzz1-D1 = molecular target: SpBzz1-D1
# Method in brief: as §1
# SpBzz1-D2 = molecular target: SpBzz1-D2
# Method in brief: as §1
# SpCyk3 = molecular target: SpCyk3
# Method in brief: as §1
# SpHof1 = molecular target: SpHof1
# Method in brief: as §1
# SpHof1-2 = molecular target: SpHof1-2
# Method in brief: as §1
# SpHof1-3 = molecular target: SpHof1-3
# Method in brief: as §1
# SpHse1 = molecular target: SpHse1
# Method in brief: as §1
# SpLsb1 = molecular target: SpLsb1
# Method in brief: as §1
# SpLsb4 = molecular target: SpLsb4
# Method in brief: as §1
# SpMyo1 = molecular target: SpMyo1
# Method in brief: as §1
# SpNbp2 = molecular target: SpNbp2
# Method in brief: as §1
# SpPex13 = molecular target: SpPex13
# Method in brief: as §1
# SpRvs167 = molecular target: SpRvs167
# Method in brief: as §1
# SpSla1-D1-D2 = molecular target: SpSla1-D1-D2
# Method in brief: as §1
# SpSla1-D3 = molecular target: SpSla1-D3
# Method in brief: as §1
# AgAbp1 = molecular target: AgAbp1
# Method in brief: as §1
# AgBbc1 = molecular target: AgBbc1
# Method in brief: as §1
# AgBem1-D1 = molecular target: AgBem1-D1
# Method in brief: as §1
# AgBzz1-D1 = molecular target: AgBzz1-D1
# Method in brief: as §1
# AgBzz1-D2 = molecular target: AgBzz1-D2
# Method in brief: as §1
# AgCyk3 = molecular target: AgCyk3
# Method in brief: as §1
# AgFus1 = molecular target: AgFus1
# Method in brief: as §1
# AgHof1 = molecular target: AgHof1
# Method in brief: as §1
# AgHse1 = molecular target: AgHse1
# Method in brief: as §1
# AgLsb1 = molecular target: AgLsb1
# Method in brief: as §1
# AgLsb4 = molecular target: AgLsb4
# Method in brief: as §1
# AgMyo5 = molecular target: AgMyo5
# Method in brief: as §1
# AgNbp2 = molecular target: AgNbp2
# Method in brief: as §1
# AgRvs167 = molecular target: AgRvs167
# Method in brief: as §1
# AgSho1 = molecular target: AgSho1
# Method in brief: as §1
# AgSla1-D1-D2 = molecular target: AgSla1-D1-D2
# Method in brief: as §1
# AgSla1-D3 = molecular target: AgSla1-D3
# Method in brief: as §1
# CaAbp1-D1 = molecular target: CaAbp1-D1
# Method in brief: as §1
# CaAbp1-D2 = molecular target: CaAbp1-D2
# Method in brief: as §1
# CaBbc1 = molecular target: CaBbc1
# Method in brief: as §1
# CaBem1-D1 = molecular target: CaBem1-D1
# Method in brief: as §1
# CaBzz1-D1 = molecular target: CaBzz1-D1
# Method in brief: as §1
# CaBzz1-D2 = molecular target: CaBzz1-D2
# Method in brief: as §1
# CaCyk3 = molecular target: CaCyk3
# Method in brief: as §1
# CaFus1 = molecular target: CaFus1
# Method in brief: as §1
# CaHof1 = molecular target: CaHof1
# Method in brief: as §1
# CaHse1 = molecular target: CaHse1
# Method in brief: as §1
# CaLsb1 = molecular target: CaLsb1
# Method in brief: as §1
# CaLsb4 = molecular target: CaLsb4
# Method in brief: as §1
# CaMyo5 = molecular target: CaMyo5
# Method in brief: as §1
binder,measurement,setting,value
DDEDVPPQLPTRTKS,SPOT peptide array binding signal intensity,CaNbp2,≤ 0
same,SPOT peptide array binding signal intensity,CaRvs167,1080
same,SPOT peptide array binding signal intensity,CaRvs167-3,3.5
same,SPOT peptide array binding signal intensity,CaSho1,≤ 0
same,SPOT peptide array binding signal intensity,CaSla1-D1-D2,≤ 0
same,SPOT peptide array binding signal intensity,CaSla1-D3,≤ 0
same,SPOT peptide array binding signal intensity,ScAbp1,≤ 0
same,SPOT peptide array binding signal intensity,ScBbc1,0.5
same,SPOT peptide array binding signal intensity,ScBem1-D1,≤ 0
same,SPOT peptide array binding signal intensity,ScBzz1-D1,6
same,SPOT peptide array binding signal intensity,ScBzz1-D2,22
same,SPOT peptide array binding signal intensity,ScCyk3,1
same,SPOT peptide array binding signal intensity,ScFus1,6
same,SPOT peptide array binding signal intensity,ScHof1,16.5
same,SPOT peptide array binding signal intensity,ScHse1,23.5
same,SPOT peptide array binding signal intensity,ScLsb1,576
same,SPOT peptide array binding signal intensity,ScLsb2,≤ 0
same,SPOT peptide array binding signal intensity,ScLsb3,9300
same,SPOT peptide array binding signal intensity,ScLsb4,3020
same,SPOT peptide array binding signal intensity,ScMyo3,≤ 0
same,SPOT peptide array binding signal intensity,ScMyo5,≤ 0
same,SPOT peptide array binding signal intensity,ScNbp2,≤ 0
same,SPOT peptide array binding signal intensity,ScPex13,1570
same,SPOT peptide array binding signal intensity,ScRvs167,1980
same,SPOT peptide array binding signal intensity,ScSho1,6
same,SPOT peptide array binding signal intensity,ScSla1-D1-D2,1
same,SPOT peptide array binding signal intensity,ScSla1-D3,0.5
same,SPOT peptide array binding signal intensity,SpAbp1-D1,≤ 0
same,SPOT peptide array binding signal intensity,SpBbc1,3.75
same,SPOT peptide array binding signal intensity,SpBzz1-D1,0.5
same,SPOT peptide array binding signal intensity,SpBzz1-D2,≤ 0
same,SPOT peptide array binding signal intensity,SpCyk3,≤ 0
same,SPOT peptide array binding signal intensity,SpHof1,16.8
same,SPOT peptide array binding signal intensity,SpHof1-2,7
same,SPOT peptide array binding signal intensity,SpHof1-3,6
same,SPOT peptide array binding signal intensity,SpHse1,7
same,SPOT peptide array binding signal intensity,SpLsb1,27.5
same,SPOT peptide array binding signal intensity,SpLsb4,7620
same,SPOT peptide array binding signal intensity,SpMyo1,≤ 0
same,SPOT peptide array binding signal intensity,SpNbp2,8
same,SPOT peptide array binding signal intensity,SpPex13,≤ 0
same,SPOT peptide array binding signal intensity,SpRvs167,1800
same,SPOT peptide array binding signal intensity,SpSla1-D1-D2,≤ 0
same,SPOT peptide array binding signal intensity,SpSla1-D3,3
VQPTAAPATPPRHIS,SPOT peptide array binding signal intensity,AgAbp1,≤ 0
same,SPOT peptide array binding signal intensity,AgBbc1,≤ 0
same,SPOT peptide array binding signal intensity,AgBem1-D1,≤ 0
same,SPOT peptide array binding signal intensity,AgBzz1-D1,≤ 0
same,SPOT peptide array binding signal intensity,AgBzz1-D2,≤ 0
same,SPOT peptide array binding signal intensity,AgCyk3,≤ 0
same,SPOT peptide array binding signal intensity,AgFus1,≤ 0
same,SPOT peptide array binding signal intensity,AgHof1,≤ 0
same,SPOT peptide array binding signal intensity,AgHse1,5.5
same,SPOT peptide array binding signal intensity,AgLsb1,8
same,SPOT peptide array binding signal intensity,AgLsb4,964
same,SPOT peptide array binding signal intensity,AgMyo5,≤ 0
same,SPOT peptide array binding signal intensity,AgNbp2,≤ 0
same,SPOT peptide array binding signal intensity,AgRvs167,43.6
same,SPOT peptide array binding signal intensity,AgSho1,≤ 0
same,SPOT peptide array binding signal intensity,AgSla1-D1-D2,≤ 0
same,SPOT peptide array binding signal intensity,AgSla1-D3,≤ 0
same,SPOT peptide array binding signal intensity,CaAbp1-D1,≤ 0
same,SPOT peptide array binding signal intensity,CaAbp1-D2,≤ 0
same,SPOT peptide array binding signal intensity,CaBbc1,78.6
same,SPOT peptide array binding signal intensity,CaBem1-D1,5
same,SPOT peptide array binding signal intensity,CaBzz1-D1,≤ 0
same,SPOT peptide array binding signal intensity,CaBzz1-D2,≤ 0
same,SPOT peptide array binding signal intensity,CaCyk3,≤ 0
same,SPOT peptide array binding signal intensity,CaFus1,≤ 0
same,SPOT peptide array binding signal intensity,CaHof1,≤ 0
same,SPOT peptide array binding signal intensity,CaHse1,5.25
same,SPOT peptide array binding signal intensity,CaLsb1,≤ 0
same,SPOT peptide array binding signal intensity,CaLsb4,2000
same,SPOT peptide array binding signal intensity,CaMyo5,≤ 0
same,SPOT peptide array binding signal intensity,CaNbp2,≤ 0
same,SPOT peptide array binding signal intensity,CaRvs167,462
same,SPOT peptide array binding signal intensity,CaRvs167-3,≤ 0
same,SPOT peptide array binding signal intensity,CaSho1,≤ 0
same,SPOT peptide array binding signal intensity,CaSla1-D1-D2,≤ 0
same,SPOT peptide array binding signal intensity,CaSla1-D3,≤ 0
same,SPOT peptide array binding signal intensity,ScAbp1,≤ 0
same,SPOT peptide array binding signal intensity,ScBbc1,1.75
same,SPOT peptide array binding signal intensity,ScBem1-D1,≤ 0
same,SPOT peptide array binding signal intensity,ScBzz1-D1,≤ 0
same,SPOT peptide array binding signal intensity,ScBzz1-D2,≤ 0
same,SPOT peptide array binding signal intensity,ScCyk3,≤ 0
same,SPOT peptide array binding signal intensity,ScFus1,≤ 0
same,SPOT peptide array binding signal intensity,ScHof1,0.5
same,SPOT peptide array binding signal intensity,ScHse1,≤ 0
same,SPOT peptide array binding signal intensity,ScLsb1,14.5
same,SPOT peptide array binding signal intensity,ScLsb2,≤ 0
same,SPOT peptide array binding signal intensity,ScLsb3,6740
same,SPOT peptide array binding signal intensity,ScLsb4,1970
same,SPOT peptide array binding signal intensity,ScMyo3,≤ 0
same,SPOT peptide array binding signal intensity,ScMyo5,≤ 0
same,SPOT peptide array binding signal intensity,ScNbp2,≤ 0
same,SPOT peptide array binding signal intensity,ScPex13,4
same,SPOT peptide array binding signal intensity,ScRvs167,1040
same,SPOT peptide array binding signal intensity,ScSho1,4.75
same,SPOT peptide array binding signal intensity,ScSla1-D1-D2,≤ 0
same,SPOT peptide array binding signal intensity,ScSla1-D3,≤ 0
same,SPOT peptide array binding signal intensity,SpAbp1-D1,≤ 0
same,SPOT peptide array binding signal intensity,SpBbc1,≤ 0
same,SPOT peptide array binding signal intensity,SpBzz1-D1,≤ 0
